The supplement of paper PMC11732987, “Enantioselective OTUD7B fragment discovery through chemoproteomics screening and high-throughput optimisation” (Communications Chemistry, 2025)

What was measured:
Assay in all cases: log2 ratio of Biotin-Ahx-Ub-VS probe labelling (fragment/DMSO); higher = less target engagement (more negative = stronger competition), active = hit call of the paper (q ≤ 0.05, log2 ratio ≤ -1)
Details in all cases: compound concentration: 200 uM; treatment time: 3 h
OTUD6B = molecular target: T1, OTUD6B (UniProt Q8N6M0)
T1 sequence (whole entry): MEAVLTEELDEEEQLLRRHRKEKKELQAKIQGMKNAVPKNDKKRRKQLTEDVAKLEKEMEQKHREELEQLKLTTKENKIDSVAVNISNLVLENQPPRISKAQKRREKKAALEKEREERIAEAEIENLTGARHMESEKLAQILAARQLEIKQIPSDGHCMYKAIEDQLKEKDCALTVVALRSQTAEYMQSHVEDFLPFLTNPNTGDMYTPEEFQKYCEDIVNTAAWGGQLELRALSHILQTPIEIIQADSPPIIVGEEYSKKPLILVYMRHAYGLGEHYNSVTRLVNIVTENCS
Procedure, shortened: (§1)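 Triplicate samples of HEK293T lysate, 495 µg each, received fragment at 200 µM or vehicle for 3 h, followed by Biotin-Ahx-Ub-VS (0.5 µM final) for 1 h. After NeutrAvidin enrichment of labelled DUBs and LysC/trypsin digestion, peptides were run by diaPASEF LC-MS/MS. The values are average log2 fragment/vehicle ratios from global-median-normalised Spectronaut label-free quantities, tested by unpaired t-test on proteins having ≥2 unique peptides.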

OTUD7B = molecular target: T2, OTUD7B (UniProt Q6GQQ9)
T2 sequence (whole entry): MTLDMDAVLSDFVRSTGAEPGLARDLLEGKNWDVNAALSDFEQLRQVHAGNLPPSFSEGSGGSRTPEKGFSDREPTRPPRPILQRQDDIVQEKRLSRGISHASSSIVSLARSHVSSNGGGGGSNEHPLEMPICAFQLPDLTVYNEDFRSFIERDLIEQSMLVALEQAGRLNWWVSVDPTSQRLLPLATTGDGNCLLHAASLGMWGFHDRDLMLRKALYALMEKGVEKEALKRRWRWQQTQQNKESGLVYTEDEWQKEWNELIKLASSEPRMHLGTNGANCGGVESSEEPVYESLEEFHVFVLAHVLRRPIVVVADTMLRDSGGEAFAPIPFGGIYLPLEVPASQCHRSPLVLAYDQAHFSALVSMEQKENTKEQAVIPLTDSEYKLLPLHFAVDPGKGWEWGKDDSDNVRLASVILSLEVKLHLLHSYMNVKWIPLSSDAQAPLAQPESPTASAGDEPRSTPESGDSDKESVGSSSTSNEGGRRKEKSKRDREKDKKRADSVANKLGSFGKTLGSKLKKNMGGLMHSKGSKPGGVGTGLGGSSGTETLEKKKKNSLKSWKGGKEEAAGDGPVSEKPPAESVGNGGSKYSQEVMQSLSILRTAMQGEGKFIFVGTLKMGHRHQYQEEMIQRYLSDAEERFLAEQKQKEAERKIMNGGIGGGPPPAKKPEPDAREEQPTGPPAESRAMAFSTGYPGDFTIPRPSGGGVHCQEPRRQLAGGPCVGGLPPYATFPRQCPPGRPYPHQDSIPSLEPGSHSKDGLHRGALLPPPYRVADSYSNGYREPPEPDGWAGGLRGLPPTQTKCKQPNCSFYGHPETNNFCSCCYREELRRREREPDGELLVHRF
Procedure, shortened: as §1

PRPF8 = PRPF8 (UniProt Q6P2Q9)
Procedure, shortened: as §1

PSMD7 = molecular target: T3, PSMD7 (UniProt P51665)
T3 sequence (whole entry): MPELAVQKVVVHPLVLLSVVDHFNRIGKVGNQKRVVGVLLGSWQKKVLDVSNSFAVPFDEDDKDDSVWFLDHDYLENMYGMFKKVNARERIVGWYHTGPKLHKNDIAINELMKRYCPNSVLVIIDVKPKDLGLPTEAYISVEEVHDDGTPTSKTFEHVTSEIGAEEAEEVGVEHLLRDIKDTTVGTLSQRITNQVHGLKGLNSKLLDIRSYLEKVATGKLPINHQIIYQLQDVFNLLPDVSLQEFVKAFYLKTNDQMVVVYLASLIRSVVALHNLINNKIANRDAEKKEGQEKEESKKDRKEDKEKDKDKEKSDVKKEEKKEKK
Procedure, shortened: as §1

UCHL1 = UCHL1 (UniProt P09936)
UCHL1, sequence (P09936 whole entry, looked up): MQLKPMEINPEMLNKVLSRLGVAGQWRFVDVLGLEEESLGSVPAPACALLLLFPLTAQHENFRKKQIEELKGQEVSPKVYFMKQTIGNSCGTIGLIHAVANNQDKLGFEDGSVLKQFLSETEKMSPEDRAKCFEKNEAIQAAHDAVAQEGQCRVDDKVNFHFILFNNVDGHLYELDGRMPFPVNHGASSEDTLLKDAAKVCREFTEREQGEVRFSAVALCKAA
Procedure, shortened: as §1

UCHL3 = molecular target: T4, UCHL3 (UniProt P15374)
T4 sequence (whole entry): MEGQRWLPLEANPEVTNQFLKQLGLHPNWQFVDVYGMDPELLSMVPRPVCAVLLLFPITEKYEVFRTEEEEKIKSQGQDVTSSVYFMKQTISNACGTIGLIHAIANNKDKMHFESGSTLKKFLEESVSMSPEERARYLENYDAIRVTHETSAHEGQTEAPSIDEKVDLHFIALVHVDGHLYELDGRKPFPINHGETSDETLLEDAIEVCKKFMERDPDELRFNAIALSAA
Procedure, shortened: as §1

UCHL5 = molecular target: T5, UCHL5 (UniProt Q9Y5K5)
T5 sequence (whole entry): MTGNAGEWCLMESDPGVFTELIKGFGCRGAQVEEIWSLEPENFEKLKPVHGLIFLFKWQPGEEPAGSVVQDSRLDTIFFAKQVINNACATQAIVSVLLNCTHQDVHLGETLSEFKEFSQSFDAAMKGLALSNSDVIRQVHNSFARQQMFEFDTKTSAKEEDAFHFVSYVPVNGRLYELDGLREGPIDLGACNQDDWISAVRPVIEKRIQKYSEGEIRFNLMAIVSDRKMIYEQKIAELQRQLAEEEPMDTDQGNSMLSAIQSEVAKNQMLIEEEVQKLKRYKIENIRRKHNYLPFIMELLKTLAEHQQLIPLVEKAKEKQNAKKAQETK
Procedure, shortened: as §1

USP10 = USP10 (UniProt Q14694)
USP10, sequence (Q14694 whole entry): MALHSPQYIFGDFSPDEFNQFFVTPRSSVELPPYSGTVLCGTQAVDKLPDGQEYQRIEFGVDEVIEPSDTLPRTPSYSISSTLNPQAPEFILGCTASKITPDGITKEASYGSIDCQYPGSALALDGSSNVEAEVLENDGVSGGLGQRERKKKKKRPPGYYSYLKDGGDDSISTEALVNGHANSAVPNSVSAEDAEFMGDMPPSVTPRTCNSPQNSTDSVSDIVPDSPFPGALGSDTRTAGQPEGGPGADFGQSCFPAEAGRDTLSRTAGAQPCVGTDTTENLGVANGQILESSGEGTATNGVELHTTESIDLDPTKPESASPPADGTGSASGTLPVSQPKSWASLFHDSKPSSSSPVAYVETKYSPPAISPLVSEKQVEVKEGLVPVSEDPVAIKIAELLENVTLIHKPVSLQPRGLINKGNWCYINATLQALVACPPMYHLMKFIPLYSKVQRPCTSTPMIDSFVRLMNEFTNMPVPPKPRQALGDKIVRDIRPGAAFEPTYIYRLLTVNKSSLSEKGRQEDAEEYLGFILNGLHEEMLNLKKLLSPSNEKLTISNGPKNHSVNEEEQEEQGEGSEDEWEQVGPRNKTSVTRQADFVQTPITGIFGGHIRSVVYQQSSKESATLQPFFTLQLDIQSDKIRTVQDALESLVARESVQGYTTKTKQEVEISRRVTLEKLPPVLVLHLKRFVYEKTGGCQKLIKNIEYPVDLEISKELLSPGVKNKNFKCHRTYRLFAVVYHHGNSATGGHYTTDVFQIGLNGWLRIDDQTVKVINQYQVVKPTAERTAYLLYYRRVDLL
Procedure, shortened: as §1

USP15 = molecular target: T6, USP15 (UniProt Q9Y4E8)
T6 sequence (whole entry): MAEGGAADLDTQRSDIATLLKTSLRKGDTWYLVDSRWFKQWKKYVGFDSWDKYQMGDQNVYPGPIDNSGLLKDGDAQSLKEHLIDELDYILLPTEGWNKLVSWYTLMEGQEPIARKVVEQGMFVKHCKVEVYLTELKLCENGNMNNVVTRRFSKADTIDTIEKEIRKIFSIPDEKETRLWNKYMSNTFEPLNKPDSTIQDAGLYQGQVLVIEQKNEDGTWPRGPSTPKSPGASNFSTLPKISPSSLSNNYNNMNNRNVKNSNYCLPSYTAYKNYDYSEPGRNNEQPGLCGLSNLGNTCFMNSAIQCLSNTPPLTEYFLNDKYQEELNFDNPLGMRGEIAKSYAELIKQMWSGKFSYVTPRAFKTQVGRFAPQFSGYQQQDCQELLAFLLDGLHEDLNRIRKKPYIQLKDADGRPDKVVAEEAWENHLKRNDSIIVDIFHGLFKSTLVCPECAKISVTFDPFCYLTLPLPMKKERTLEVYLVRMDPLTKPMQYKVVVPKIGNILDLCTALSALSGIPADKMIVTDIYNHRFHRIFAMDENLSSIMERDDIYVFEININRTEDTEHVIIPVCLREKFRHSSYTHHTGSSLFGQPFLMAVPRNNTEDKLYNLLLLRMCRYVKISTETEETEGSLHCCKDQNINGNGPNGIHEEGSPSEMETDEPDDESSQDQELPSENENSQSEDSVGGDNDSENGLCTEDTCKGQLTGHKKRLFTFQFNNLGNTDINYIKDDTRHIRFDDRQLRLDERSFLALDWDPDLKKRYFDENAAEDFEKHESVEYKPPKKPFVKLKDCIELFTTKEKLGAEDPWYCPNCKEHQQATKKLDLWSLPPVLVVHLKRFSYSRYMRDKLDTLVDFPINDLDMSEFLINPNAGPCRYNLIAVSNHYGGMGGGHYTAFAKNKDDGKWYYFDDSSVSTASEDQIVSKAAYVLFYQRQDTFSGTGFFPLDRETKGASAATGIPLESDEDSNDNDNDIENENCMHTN
Procedure, shortened: as §1

USP16 = USP16 (UniProt Q9Y5T5)
USP16, sequence (Q9Y5T5 whole entry, looked up): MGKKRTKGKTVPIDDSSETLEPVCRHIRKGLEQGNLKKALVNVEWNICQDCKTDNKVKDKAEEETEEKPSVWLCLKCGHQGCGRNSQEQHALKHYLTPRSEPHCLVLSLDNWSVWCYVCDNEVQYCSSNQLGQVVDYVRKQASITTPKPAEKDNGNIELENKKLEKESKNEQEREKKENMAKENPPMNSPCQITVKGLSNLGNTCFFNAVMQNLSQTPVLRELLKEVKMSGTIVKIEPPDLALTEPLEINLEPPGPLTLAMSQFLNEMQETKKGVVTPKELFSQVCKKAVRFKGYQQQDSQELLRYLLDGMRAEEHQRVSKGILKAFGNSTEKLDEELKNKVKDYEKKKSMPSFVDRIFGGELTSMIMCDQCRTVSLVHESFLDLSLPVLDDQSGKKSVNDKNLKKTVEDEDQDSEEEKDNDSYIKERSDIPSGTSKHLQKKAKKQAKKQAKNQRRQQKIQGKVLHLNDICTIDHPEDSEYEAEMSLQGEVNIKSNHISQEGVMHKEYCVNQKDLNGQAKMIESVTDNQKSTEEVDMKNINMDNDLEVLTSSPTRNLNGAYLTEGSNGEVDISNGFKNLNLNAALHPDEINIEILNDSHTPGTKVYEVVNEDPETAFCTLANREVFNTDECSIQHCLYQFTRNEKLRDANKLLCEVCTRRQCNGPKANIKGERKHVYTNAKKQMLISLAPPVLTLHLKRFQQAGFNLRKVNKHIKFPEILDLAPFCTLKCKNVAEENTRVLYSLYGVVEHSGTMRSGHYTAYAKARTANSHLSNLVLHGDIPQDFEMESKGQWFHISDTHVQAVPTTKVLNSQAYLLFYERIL
Procedure, shortened: as §1

Measured: log2 ratio of Biotin-Ahx-Ub-VS probe labelling

Cl.Cn1ncc2c1CC(NC(=O)CCl)CC2 (stereo not given)
active: UCHL1 -1.84
inactive: OTUD6B 0.0134 | OTUD7B -0.999 | PRPF8 0.142 | PSMD7 -0.2 | UCHL3 0.377 | UCHL5 -0.0217 | USP10 -0.106 | USP15 -0.0211 | USP16 -0.62
